{"source": "PubChem BioAssay (NCATS)", "note": "Records with an inconclusive call do not appear. Entries that show only a call come without a potency. Active and inactive are the calls of the source. Calls come from the whole dose curve; as a rule, active = well fitted cell-killing curve with a large enough effect; inconclusive = small, poorly fitted or top-dose-only effect; inactive = flat fitted curve, though single readings scatter. Potency is the fitted concentration of half-maximal effect."}
{"assay": "qHTS of pediatric cancer cell lines to identify multiple opportunities for drug repurposing: Primary screen for control Hh wild type fibroblast cells (AID 1347106); note: nearly all actives have a fitted effect of over 55% in size", "details": "Hh wild-type fibroblast viability, CellTiter-Glo luminescence, 48 h; series mostly up to 46 µM", "text": "Drug repurposing or repositioning has been offered as a strategy for drug development in oncology programs. This approach has special potential for childhood cancers and other rare or orphan diseases, where the expected return on new drug development has been a disincentive to pharmaceuticals.\nIn this project we exploit the poly-pharmacology of drugs to discover new indications via phenotypic screening of a panel of 19 well-characterized cell lines derived from solid tumors seen in children and adolescents. The goal is to identify approved drugs with previously unrecognized anticancer properties that has the potential to reveal new mechanisms and biological processes involved in carcinogenesis or drug resistance. We employed a titration-based paradigm (quantitative high-throughput screening or qHTS), where all compounds were tested at multiple concentrations for their effect on cell viability. Concentration-response curves (CRCs) were derived directly from the primary screen, and both potency and efficacy values were used to identify compounds with robust bioactivity profiles. We screened the NIH Chemical Genomics Center (NCGC) Pharmaceutical Collection (NPC) and Mechanism Interrogation Plate (MIPE) small molecule collections of approved and investigational compounds against these cell lines; and measured metabolically active cells after 48 hours of compound treatment as a proxy for cell viability.\nAssay Submitter: Nathalia J. Martinez, National Center for Advancing Translational Sciences, National Institutes of Health, Rockville, MD, USA; email: natalia.martinez@nih.gov\n[1] Shen, M et al. Quantitative high-throughput phenotypic screening of pediatric cancer cell lines identifies multiple opportunities for drug repurposing. Oncotarget 2017 Dec 19;9(4):4758-4772. PMID 29435139.\nThe cells were obtained from University of North Carolina (UNC), Pediatric Preclinical Testing Program (PPT), and Coriell Institute (CI).\nqHTS cell viability assay:\nCells were assayed in growth media at a density of 500-1,000 cells/well. Five microliters of cells were dispensed into 1,536-well, white, solid-bottom, TC-treated plates (Greiner Bio One) using a multidrop dispenser and incubated at 37 degrees C, 5% CO2, under a humidified atmosphere for 5 hours. Twenty-three nanoliters of compounds and controls (neutral control DMSO or positive control bortezomib at final concentration of 2.3 µM) were subsequently transferred by Kalypsys pintool. For primary screens, the MIPE collection was tested at 11-point dilutions (final concentrations range from 0.78 nM to 46 µM) and the NPC collection at 8-point dilutions (final concentrations range from 0.59 nM to 46 µM). Compounds tested in follow-up screens were assayed at 11-point dilutions. Cells were incubated for 48 hours, followed by addition of 3 µL of CellTiter-Glo (Promega). After a 15 min incubation at room temperature, samples were analyzed for luminescence intensity using a ViewLux High-throughput CCD imager equipped with clear filters."}
{"smiles": "CC(C=CC=C(C)C=CC1=C(C)CCCC1(C)C)=CC=CC=C(C)C=CC=C(C)C=CC1=C(C)CCCC1(C)C", "Potency": "inactive"}
{"smiles": "C[C@H](NC(=O)C(C#N)=Cc1cccc(Br)n1)c1ccccc1", "Potency": "inactive"}
{"smiles": "N=c1ccn2c(n1)O[C@H]1[C@@H](O)[C@@H](CO)O[C@H]12", "Potency": "inactive"}
{"smiles": "CCCCCCCCCCCCCCCC(=O)OC[C@@H](NC(=O)C(Cl)Cl)[C@H](O)c1ccc([N+](=O)[O-])cc1", "Potency": "inactive"}
{"smiles": "C[C@H]1[C@@H](OC(=O)CCC(=O)O)O[C@@H]2O[C@@]3(C)CC[C@@H]4[C@H](C)CC[C@@H]1[C@@]24OO3", "Potency": "inactive"}
{"smiles": "CC(=O)C1=C(O)C=C2Oc3c(C(C)=O)c(O)c(C)c(O)c3C2(C)C1=O", "note": "(stereo not given)", "Potency": "inactive"}
{"smiles": "CC1(C)O[C@@H]2C[C@H]3[C@@H]4CCC5=CC(=O)C=C[C@]5(C)[C@@H]4[C@@H](O)C[C@]3(C)[C@]2(C(=O)CO)O1", "Potency": "inactive"}
{"smiles": "NC1=N[C@H]2[C@H](CS[C@H]2CCCCC(=O)O)N1", "Potency": "inactive"}
{"smiles": "O=C(CN1C(=O)C2(CCCC2)NC[C@H]1c1cc(F)cc(F)c1)Nc1ccc2c(c1)C[C@@]1(C2)C(=O)Nc2ncccc21", "Potency": "inactive"}
{"smiles": "Cn1cc(C[C@@H](N)C(=O)O)c2ccccc21", "Potency": "inactive"}
{"smiles": "CCOC(=O)N1CCN([N+]([O-])=NOc2ccc([N+](=O)[O-])cc2[N+](=O)[O-])CC1", "Potency": "inactive"}
{"smiles": "CC(C)(C)[N+]([O-])=Cc1ccc(S(=O)(=O)O)cc1S(=O)(=O)O", "Potency": "inactive"}
{"smiles": "CC(C)C[C@H](NC(=O)[C@@H](NC(=O)c1cccc(-c2ccccc2)n1)[C@@H](C)O)B(O)O", "Potency": "209 nM (active)"}
{"smiles": "CCCCCN=C(N)NN=Cc1c[nH]c2ccc(OC)cc12", "Potency": "inactive"}
{"smiles": "C=C1CCC2[C@](C)(CO)C(O)CC[C@]2(C)C1CC=C1C(=O)OCC1O", "note": "(stereo not given in full)", "Potency": "inactive"}
{"smiles": "CCS(=O)(=O)Nc1ccc2[nH]c(O)c(C(=Nc3ccc(CN4CCCCC4)cc3)c3ccccc3)c2c1", "Potency": "inactive"}
{"smiles": "C=CC1=C(C(=O)O)N2C(=O)[C@@H](NC(=O)C(=NO)c3csc(N)n3)[C@H]2SC1", "Potency": "inactive"}
{"smiles": "Cc1cc(-c2nnc3n2CCCCC3)c(C)n1-c1ccccc1", "Potency": "inactive"}
{"smiles": "O=C(C[C@@H]1CC=CCCC(=O)O[C@H](c2ccccc2)CNC1=O)NCc1ccc(Cl)cc1", "Potency": "inactive"}
{"smiles": "O=C1c2cccc(O)c2C(=O)c2c(O)cc(CO)cc21", "Potency": "inactive"}
{"smiles": "O=C(O)C(=O)Nc1cccc(C2=NN=N[N]2)c1", "Potency": "inactive"}
{"smiles": "Cc1cnc(NC(=O)Nc2cc(Br)c(C)cc2OC[C@@H]2CNCCO2)cn1", "Potency": "inactive"}
{"smiles": "Cc1cn([C@@H]2O[C@H](CO)[C@@H](O)[C@H]2F)c(=O)[nH]c1=O", "Potency": "inactive"}
{"smiles": "O=[N+]([O-])c1cn2c(n1)OC[C@@H](OCc1ccc(OC(F)(F)F)cc1)C2", "Potency": "inactive"}
{"smiles": "CON=C(C(=O)N[C@@H]1C(=O)N2C(C(=O)O)=C(CSC(=O)c3ccco3)CS[C@H]12)c1csc(N)n1", "Potency": "inactive"}
{"smiles": "CCn1c(=O)c2c(nc(C=Cc3ccc(OC)c(OC)c3)n2C)n(CC)c1=O", "Potency": "inactive"}
{"smiles": "C=C[C@@H]1CN2CCC1C[C@H]2[C@H](O)c1ccnc2ccc(OC)cc12", "note": "(stereo not given in full)", "Potency": "inactive"}
{"smiles": "COc1cc(C)c(C=CC(C)=CC=CC(C)=CC(=O)O)c(C)c1C", "Potency": "inactive"}
{"smiles": "O=C1c2c(O)cccc2[C@@H]([C@@H]2O[C@H](CO)[C@@H](O)[C@H](O)[C@H]2O)c2cc(CO)cc(O)c21", "Potency": "inactive"}
{"smiles": "OC[C@@H](O)[C@@H](O)[C@H](O)[C@@H](O)CO", "Potency": "inactive"}
{"smiles": "CS(=O)(=O)N1CCc2c(-c3cnc(N)nc3)nc(N3CCOCC3)nc21", "Potency": "inactive"}
{"smiles": "C#CCC(Cc1cnc2nc(N)nc(N)c2n1)c1ccc(C(=O)N[C@@H](CCC(=O)O)C(=O)O)cc1", "note": "(stereo not given in full)", "Potency": "inactive"}
{"smiles": "C[C@@H](Cc1cc2c(c(C(N)=O)c1)N(CCCO)CC2)NCCOc1ccccc1OCC(F)(F)F", "Potency": "inactive"}
{"smiles": "Nc1nc2c(c(=O)[nH]1)N(C=O)[C@H](CNc1ccc(C(=O)N[C@@H](CCC(=O)O)C(=O)O)cc1)CN2", "Potency": "inactive"}
{"smiles": "CCc1cc(C(C)=NOCc2ccc(C3CCCCC3)c(C(F)(F)F)c2)ccc1CN1CC(C(=O)O)C1", "Potency": "inactive"}
{"smiles": "COc1cccc2c1C(=O)c1c(O)c3c(c(O)c1C2=O)C[C@@](O)(C(=O)CO)C[C@@H]3O[C@H]1C[C@H](N)[C@H](OC2CCCCO2)[C@H](C)O1", "note": "(stereo not given in full)", "Potency": "inactive"}
{"smiles": "CC(C)(C)c1nc2c3cc[nH]c(=O)c3c3cc(F)ccc3c2[nH]1", "Potency": "inactive"}
{"smiles": "CC1(C)[C@H](O[C@H]2O[C@H](C(=O)O)[C@@H](O)[C@H](O)[C@H]2O[C@@H]2O[C@H](C(=O)O)[C@@H](O)[C@H](O)[C@H]2O)CC[C@@]2(C)[C@H]1CC[C@]1(C)[C@H]2C(=O)C=C2[C@H]3C[C@@](C)(C(=O)O)CC[C@]3(C)CC[C@]21C", "Potency": "inactive"}
{"smiles": "CN1CCCN(C(=O)c2cccc(-c3ccc(C=C4C(=O)Nc5ccc(Cl)cc54)o3)c2)CC1", "Potency": "inactive"}
{"smiles": "CC(=O)O[C@H]1C[C@@H]2CC[C@H]3[C@H]4C[C@H]([N+]5(C)CCCCC5)[C@@H](OC(C)=O)[C@@]4(C)CC[C@@H]3[C@@]2(C)C[C@H]1N1CCCCC1", "Potency": "inactive"}
